Test results from ChEMBL document CHEMBL3988442, “University of Dundee, Small-Polar-MMV Screening Library” (2021).
For some assays here: Potency and affinity values are given separately.

What was measured:
Set-up in all cases: scale not given: direction of the effect not stated beside the values
[1] = molecular target: Protein translocase subunit SecA (Escherichia coli (strain K12)) (UniProt P10408); assay: Assay to Identify E. coli SecA ATPase Inhibitors; type: functional; details: 30 µM
[2] = molecular target: T1, Ubiquitin-activating enzyme e1, putative (Leishmania donovani (strain BPK282A1)) (UniProt E9BSI1); assay: Leishmania donovani Ubiquitin Activating Enzyme (LdE1); type: functional; details: 30 µM
T1 sequence (whole entry): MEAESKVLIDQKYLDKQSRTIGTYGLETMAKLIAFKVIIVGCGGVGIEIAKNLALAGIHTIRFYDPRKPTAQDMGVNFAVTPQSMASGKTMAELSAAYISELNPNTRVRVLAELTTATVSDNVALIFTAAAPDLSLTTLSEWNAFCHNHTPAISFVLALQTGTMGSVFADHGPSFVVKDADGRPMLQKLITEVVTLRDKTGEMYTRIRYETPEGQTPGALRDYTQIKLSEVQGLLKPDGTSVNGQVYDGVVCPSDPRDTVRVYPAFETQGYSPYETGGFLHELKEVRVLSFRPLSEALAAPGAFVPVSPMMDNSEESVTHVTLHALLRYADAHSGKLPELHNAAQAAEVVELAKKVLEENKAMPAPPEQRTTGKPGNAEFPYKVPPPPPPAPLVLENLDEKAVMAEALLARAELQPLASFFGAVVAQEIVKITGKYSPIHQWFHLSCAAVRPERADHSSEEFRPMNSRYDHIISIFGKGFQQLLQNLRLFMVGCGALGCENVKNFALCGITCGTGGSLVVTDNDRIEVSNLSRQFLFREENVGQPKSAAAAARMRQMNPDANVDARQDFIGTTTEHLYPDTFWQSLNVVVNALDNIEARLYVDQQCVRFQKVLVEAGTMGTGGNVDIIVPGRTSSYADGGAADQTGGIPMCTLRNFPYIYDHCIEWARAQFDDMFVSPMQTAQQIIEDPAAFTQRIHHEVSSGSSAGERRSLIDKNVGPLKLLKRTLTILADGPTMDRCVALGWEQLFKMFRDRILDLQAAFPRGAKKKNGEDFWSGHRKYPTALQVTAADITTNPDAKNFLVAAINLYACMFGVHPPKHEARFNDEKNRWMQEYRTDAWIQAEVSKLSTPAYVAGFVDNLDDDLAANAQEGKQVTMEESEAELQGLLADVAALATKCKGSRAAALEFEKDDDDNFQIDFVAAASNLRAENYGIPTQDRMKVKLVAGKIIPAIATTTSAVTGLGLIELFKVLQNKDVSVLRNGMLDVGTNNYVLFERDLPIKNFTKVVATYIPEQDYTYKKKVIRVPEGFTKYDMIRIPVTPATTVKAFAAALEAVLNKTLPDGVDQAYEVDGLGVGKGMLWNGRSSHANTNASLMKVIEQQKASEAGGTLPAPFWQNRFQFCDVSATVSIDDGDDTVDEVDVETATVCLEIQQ

[3] = molecular target: AMP-activated protein kinase, AMPK (Homo sapiens) (UniProt P54646+O43741+P54619+Q9UGJ0+Q9Y478+Q13131+Q9UGI9); assay: AMP-dependent Kinase enzyme assay. An in vitro enzyme assay that detects ADP turnover that is directly proportional to AMPK activity. This uses naive AMPK that is activated during the assay with MK-8722; type: functional; details: 30 µM
[4] = molecular target: Sialic acid-binding Ig-like lectin 9 (Homo sapiens) (UniProt Q9Y336); assay: Hs-Siglec9 ALPHAscreen SOP 20170721; details: 10 µM
Chain of Sialic acid-binding Ig-like lectin 9 (Homo sapiens) (Q9Y336 whole entry): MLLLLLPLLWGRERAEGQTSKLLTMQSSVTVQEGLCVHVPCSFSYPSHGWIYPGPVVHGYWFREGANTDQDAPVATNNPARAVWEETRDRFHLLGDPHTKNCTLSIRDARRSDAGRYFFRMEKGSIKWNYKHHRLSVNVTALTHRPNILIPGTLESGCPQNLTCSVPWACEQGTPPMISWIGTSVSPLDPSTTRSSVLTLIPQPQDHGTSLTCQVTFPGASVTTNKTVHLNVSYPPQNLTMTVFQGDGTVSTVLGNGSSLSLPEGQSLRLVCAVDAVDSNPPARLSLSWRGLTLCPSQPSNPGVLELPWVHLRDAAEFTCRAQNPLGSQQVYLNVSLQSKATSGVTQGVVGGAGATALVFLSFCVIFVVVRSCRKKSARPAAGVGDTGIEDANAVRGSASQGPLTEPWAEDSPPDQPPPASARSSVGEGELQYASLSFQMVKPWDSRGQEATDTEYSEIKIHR

Trypanosoma cruzi = assay: Trypanosoma cruzi phosphomannomutase and mannose-1-phosphate guanylyltransferase assay; type: functional; details: 10 µM
[5] = molecular target: T2, Arginase-2, mitochondrial (Homo sapiens) (UniProt P78540); assay: in vitro enzyme assay to detect the production of urea directly proportional to the activity of Arginase II; type: functional; details: 33.3 µM; note: in the data most compounds retested in dose-response had high values
T2 sequence (whole entry): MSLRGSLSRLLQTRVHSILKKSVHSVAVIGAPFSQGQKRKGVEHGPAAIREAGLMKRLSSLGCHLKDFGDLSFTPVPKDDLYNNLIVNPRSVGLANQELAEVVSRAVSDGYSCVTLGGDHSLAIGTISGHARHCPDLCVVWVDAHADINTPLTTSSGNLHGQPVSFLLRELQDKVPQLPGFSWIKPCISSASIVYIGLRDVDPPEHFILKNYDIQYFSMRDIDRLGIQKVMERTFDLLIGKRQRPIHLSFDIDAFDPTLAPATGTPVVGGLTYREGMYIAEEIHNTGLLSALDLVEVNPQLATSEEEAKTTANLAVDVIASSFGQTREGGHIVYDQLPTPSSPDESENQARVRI

[6] = molecular target: T3, Proteasome subunit beta (Trypanosoma cruzi) (UniProt O96673); assay: Trypanosoma cruzi proteasome chymotrypsin-like activity (TcProtChymo) assay.; note: in the data most compounds retested in dose-response had high values; type: functional; details: 9.37 µM
T3 sequence (whole entry): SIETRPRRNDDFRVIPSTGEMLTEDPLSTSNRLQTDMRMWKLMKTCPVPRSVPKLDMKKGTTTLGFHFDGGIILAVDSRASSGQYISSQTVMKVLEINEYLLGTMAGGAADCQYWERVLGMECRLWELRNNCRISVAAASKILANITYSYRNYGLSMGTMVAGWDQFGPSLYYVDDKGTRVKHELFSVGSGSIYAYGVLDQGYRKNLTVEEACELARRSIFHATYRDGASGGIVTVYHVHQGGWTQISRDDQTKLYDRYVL

Homo sapiens = species on record: Homo sapiens; assay: To identify inhibition of the IFN signalling (Jak-Stat) pathway via expression of an eGFP reporter gene under the control of an IFN-stimulated response element (ISRE) containing MxA promoter.; type: functional; details: 30 µM
[7] = molecular target: T4, Tyrosyl-tRNA synthetase, putative (Trypanosoma cruzi (strain CL Brener)) (UniProt Q4DSP6); assay: Trypanosoma cruzi tyrosyl tRNA synthetase (TcYRS) _High Tyrosine SOP; type: functional; details: 30 µM; note: in the data most compounds retested in dose-response had high values
T4 sequence (whole entry): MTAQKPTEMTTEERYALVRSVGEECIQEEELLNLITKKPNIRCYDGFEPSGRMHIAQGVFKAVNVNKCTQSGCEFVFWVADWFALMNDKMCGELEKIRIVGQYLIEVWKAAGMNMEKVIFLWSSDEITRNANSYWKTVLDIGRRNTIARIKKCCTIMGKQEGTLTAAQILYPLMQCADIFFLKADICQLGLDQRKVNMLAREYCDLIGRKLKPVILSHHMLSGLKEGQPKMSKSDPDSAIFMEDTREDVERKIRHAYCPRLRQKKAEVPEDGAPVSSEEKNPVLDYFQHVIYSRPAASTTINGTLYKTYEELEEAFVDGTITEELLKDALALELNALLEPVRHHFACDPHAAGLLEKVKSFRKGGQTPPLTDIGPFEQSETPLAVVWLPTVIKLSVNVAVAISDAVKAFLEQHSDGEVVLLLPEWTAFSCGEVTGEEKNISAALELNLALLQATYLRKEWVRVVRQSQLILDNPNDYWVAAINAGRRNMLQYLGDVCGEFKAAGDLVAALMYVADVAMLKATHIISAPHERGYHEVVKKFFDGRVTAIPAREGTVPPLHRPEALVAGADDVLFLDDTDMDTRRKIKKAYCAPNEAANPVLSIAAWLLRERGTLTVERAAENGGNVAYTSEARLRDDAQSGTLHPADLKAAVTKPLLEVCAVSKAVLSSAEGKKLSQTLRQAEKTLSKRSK

[8] = molecular target: T4, Tyrosyl-tRNA synthetase, putative (Trypanosoma cruzi (strain CL Brener)); assay: Trypanosoma cruzi tyrosyl tRNA synthetase (TcYRS) SOP; type: functional; details: 30 µM
[9] = molecular target: Chromo domain-containing protein 1 (Saccharomyces cerevisiae (strain ATCC 204508 / S288c) (Baker's yeast)) (UniProt P32657); assay: ScCHD-1 Enzyme Inhibition Assay; type: functional; details: 30 µM; note: in the data most compounds retested in dose-response had high values
Chain of Chromo domain-containing protein 1 (Saccharomyces cerevisiae (strain ATCC 204508 / S288c) (Baker's yeast)) (P32657 whole entry, the tested form may be a part): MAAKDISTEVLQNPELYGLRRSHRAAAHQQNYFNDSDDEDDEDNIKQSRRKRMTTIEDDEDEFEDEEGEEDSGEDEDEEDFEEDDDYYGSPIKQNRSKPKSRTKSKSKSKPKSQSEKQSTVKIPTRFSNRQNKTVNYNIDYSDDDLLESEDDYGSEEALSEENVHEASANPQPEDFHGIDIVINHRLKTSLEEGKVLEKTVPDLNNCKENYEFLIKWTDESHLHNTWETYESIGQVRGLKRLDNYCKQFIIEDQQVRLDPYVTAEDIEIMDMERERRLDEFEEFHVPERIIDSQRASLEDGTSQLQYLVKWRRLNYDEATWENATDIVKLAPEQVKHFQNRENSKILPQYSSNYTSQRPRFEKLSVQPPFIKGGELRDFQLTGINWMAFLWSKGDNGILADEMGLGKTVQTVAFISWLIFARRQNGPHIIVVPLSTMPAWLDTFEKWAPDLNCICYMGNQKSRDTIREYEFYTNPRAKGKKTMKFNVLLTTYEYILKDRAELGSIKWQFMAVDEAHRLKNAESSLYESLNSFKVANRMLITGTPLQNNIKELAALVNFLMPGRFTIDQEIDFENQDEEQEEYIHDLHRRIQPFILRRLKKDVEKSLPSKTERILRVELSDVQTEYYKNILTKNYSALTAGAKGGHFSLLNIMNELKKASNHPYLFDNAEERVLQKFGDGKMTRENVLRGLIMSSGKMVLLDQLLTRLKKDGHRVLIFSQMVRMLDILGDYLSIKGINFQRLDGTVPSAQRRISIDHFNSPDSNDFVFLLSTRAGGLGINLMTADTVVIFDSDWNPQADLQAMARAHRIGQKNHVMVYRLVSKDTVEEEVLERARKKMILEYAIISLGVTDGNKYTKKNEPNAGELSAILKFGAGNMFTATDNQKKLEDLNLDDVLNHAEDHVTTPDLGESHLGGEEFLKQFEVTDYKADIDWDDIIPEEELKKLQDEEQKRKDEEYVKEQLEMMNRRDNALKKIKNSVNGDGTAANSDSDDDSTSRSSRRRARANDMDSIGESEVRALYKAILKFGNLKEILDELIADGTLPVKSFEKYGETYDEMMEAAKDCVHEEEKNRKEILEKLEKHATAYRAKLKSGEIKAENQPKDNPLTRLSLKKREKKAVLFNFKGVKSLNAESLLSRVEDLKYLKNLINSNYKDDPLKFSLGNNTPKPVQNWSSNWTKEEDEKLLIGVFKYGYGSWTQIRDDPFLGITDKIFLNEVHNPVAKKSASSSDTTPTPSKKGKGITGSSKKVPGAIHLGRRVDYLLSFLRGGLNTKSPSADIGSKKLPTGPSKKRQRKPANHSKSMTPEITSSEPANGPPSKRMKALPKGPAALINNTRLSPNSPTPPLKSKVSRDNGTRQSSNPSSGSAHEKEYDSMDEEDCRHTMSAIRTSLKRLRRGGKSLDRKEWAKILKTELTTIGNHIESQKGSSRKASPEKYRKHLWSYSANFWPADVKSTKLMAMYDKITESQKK

Chain of Protein translocase subunit SecA (Escherichia coli (strain K12)) (P10408 whole entry): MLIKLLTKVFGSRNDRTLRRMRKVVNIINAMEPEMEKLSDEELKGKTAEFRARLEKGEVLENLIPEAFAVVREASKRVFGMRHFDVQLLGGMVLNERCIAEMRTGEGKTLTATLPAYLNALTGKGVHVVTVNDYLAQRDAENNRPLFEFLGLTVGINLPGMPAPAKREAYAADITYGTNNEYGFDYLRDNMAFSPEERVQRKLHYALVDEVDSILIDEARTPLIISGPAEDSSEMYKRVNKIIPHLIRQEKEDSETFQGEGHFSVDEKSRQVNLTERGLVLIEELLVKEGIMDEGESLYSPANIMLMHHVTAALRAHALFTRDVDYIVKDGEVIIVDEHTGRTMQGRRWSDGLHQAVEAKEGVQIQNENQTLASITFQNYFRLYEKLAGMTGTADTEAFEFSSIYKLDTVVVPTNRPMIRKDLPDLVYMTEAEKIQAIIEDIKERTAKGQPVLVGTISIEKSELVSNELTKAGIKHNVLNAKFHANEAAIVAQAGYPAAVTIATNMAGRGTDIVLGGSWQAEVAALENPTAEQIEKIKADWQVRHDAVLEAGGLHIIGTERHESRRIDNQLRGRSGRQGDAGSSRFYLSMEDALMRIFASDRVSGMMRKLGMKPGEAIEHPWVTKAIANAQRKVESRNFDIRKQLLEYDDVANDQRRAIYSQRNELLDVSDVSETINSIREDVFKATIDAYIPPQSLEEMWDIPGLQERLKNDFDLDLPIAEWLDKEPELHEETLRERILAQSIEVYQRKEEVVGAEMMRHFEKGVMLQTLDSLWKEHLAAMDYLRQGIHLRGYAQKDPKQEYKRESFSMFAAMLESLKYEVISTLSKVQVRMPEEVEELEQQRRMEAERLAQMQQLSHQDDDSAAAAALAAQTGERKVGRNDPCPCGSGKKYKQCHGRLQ

| Structure (SMILES) | Percent Effect [1] | Percent Effect [2] | Percent Effect [3] | Percent Effect [4] | Percent Effect (Trypanosoma cruzi) | Percent Effect [5] | Percent Effect [6] | Percent Effect (Homo sapiens) | Percent Effect [7] | Percent Effect [8] | Percent Effect [9] |
| --- | --- | --- | --- | --- | --- | --- | --- | --- | --- | --- | --- |
| Cc1noc([C@H]2C[C@@H]3CCN(CC4CC4)C[C@H]3O2)n1 | -4.27% | 7.79% | 4.66% | 0.715% | -1.48% | -0.645% | 3.13% | 4.2% | -1.06% | 3.85% | -3.28% |
| O=C(Nc1nccs1)N(CCO)Cc1ccsc1 | -1.95% | 13.2% | -2.9% | -1.76% | 5.08% | -2.3% | 11.5% | -0.668% | 8.33% | 29.3% | -13.6% |
| CSCCNC(=O)c1ccc(OC2CCN(CC(C)(C)C)CC2)c(Cl)c1 | -3.94% | 8.11% | -0.678% | 31.3% | 7.53% | 0.248% | 7.47% | -3.54% | 2.15% | 8.64% | -9.27% |
| COc1cc(C)nc(N2CCN(C(=O)CCc3cscn3)CC2)n1 | 1.16% | 2.7% | -1.3% | 0.273% | -6.95% | 1.91% | 11.4% | 0.884% | 5.82% | 9.76% | -3.75% |
| CC(C)OCCN(Cc1cccc(O)c1)C1CCC(O)CC1 (configuration not stated) | -4.61% | 0% | -1.14% | -7.69% | -5.96% | 0.744% | 4.89% | -1.68% | 0% | -1.24% | -0.807% |
| Cc1cccc(CC(=O)NCCCOC(C)C)c1 | -0.872% | 18.2% | 0.619% | -8.05% | -3.75% | 0.712% | 9.8% | 27.8% | 9.71% | 19.5% | -7.62% |
| Cc1cnn(CC2CCCN2C(=O)CCc2nc3ccccc3[nH]2)c1 (configuration not stated) | -4.12% | 7.59% | -2.81% | 11.1% | 4.82% | 0.38% | -3.69% | -14.8% | 1.48% | 8.86% | -1.08% |
| O=C(c1cccn1Cc1cccs1)N1CCCC1Cn1cccn1 (configuration not stated) | -1.97% | -23.7% | -2.11% | 10.5% | 8.68% | -4.68% | 8.38% | -4.07% | 0.493% | 6.17% | 3.37% |
| Cc1nn(C)c(C)c1C1CCCN1CC(=O)Nc1ccncc1 (configuration not stated) | -3.89% | -2.7% | -12% | -1.63% | -3.49% | 4.41% | -2.88% | 7.51% | -0.493% | -11.1% | 4.66% |
| OC(COCc1cccs1)CN1CCC(c2ccn[nH]2)CC1 (configuration not stated) | 0.446% | 15.2% | -3.7% | -4.14% | -8.03% | 3.42% | 8.6% | 16.3% | -2.46% | 8.86% | -3.55% |
| O=C(NCC1(CO)CC1)c1cccc2ccccc12 | -5.68% | 2.74% | 20.9% | -5.02% | -4.9% | -0.455% | 10.7% | 0.244% | 6.45% | 2.5% | -1.94% |
| CCCc1nc(N2CCN(CC)CC2)c2c(n1)c(C)nn2CC | -0.47% | 7.79% | 2.46% | 26.2% | 5.01% | -6.9% | 10.5% | 10.3% | 7.53% | 16.1% | -5.13% |
| CCc1ccc(NC(=O)c2cnc(N3CCN(C)CC3)nc2C)cc1 | -3.08% | 20.8% | -8.09% | -20.9% | 4.63% | -0.645% | 8.01% | 15.9% | 2.12% | 11.5% | -10.8% |
| Cc1nc(CN2CCn3cc(CNC(=O)C4CCC4)nc3C2)cs1 | -1.94% | 13.3% | -0.557% | 6.49% | 4.63% | -45.3% | 24.1% | -2.13% | 9.38% | 27.5% | -8.63% |
| O=C1COC2(CCN(Cc3cccs3)CC2)CN1c1ccccc1 | -2.08% | 5.48% | 0.847% | 2.36% | -1.39% | -2.4% | 7.62% | -0.737% | 3.12% | 3.7% | -0.651% |
| CS(=O)(=O)N1C[C@@H]2CC[C@H](C1)N(Cc1cscn1)C2=O | -4.04% | 11% | -5.85% | 7.01% | 6.35% | -4.39% | 9.85% | 3.89% | 6.25% | 18.5% | -6.64% |
| CN(C)C(=O)CS(=O)(=O)Cc1cc(Cl)c2c(c1)OCO2 | -3.08% | 18.4% | -1.27% | 2.86% | -0.654% | 3.96% | 5.16% | -13.9% | 6.4% | 23.5% | -7.39% |
| CC1CCc2nc(O)c(C(=O)NCc3cccc(F)c3)cc2C1 (configuration not stated) | -3.85% | -12% | 11.6% | 0.168% | -3.54% | -5.46% | 4.99% | 9.92% | -1.06% | 0% | -2.98% |
| Cc1nc(N2CCCC2)nc2c1CCN(C(=O)CC1CC1)CC2 | -4.09% | 20% | -2.46% | 4.72% | 2.75% | -7.22% | 16.1% | 9.15% | -2.12% | 10.3% | -11% |
| CS(=O)(=O)NCCCN1CCCCC1c1cc2ccccc2[nH]1 (configuration not stated) | -6.23% | 15.2% | -13% | 11.7% | 8.03% | -7.22% | 5.65% | -8.5% | 1.48% | 16.5% | -7.23% |
| CC(C)NC(=O)[C@@H]1CCO[C@@H]2CCN(c3ncccn3)C[C@H]21 | -6.07% | 16% | -1.13% | 0.524% | 0.579% | -45% | 4.1% | -11% | 8.33% | 10% | -7.2% |
| Cc1nc(C2CCCN(C(=O)C(C)(C)n3cc(Cl)cn3)C2)no1 (configuration not stated) | -1.25% | 3.8% | -0.545% | 3.13% | 2.77% | 3.23% | 0.343% | -9.61% | 6.25% | 7.59% | -13.7% |
